Test [1] is described as follows: CCTE_Padilla_ZF_Score.Craniofacial: CCTE's 144 Hour Post-fertilization zebrafish Assay Score for Craniofacial Malformation, Padilla Lab (AID 2284405). The method in brief:
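Wild-type zebrafish embryos (with chorions), one per well in 10% Hanks', were dosed at 6–8 hpf in sealed plates and kept at 26C. They were rinsed at 5 dpf. At 6 dpf two blinded assessors scored craniofacial malformations by brightfield stereomicroscopy.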

The nature of test [2]: CCTE_Padilla_ZF_Score.Edema: CCTE's 144 Hour Post-fertilization zebrafish Assay Score for Edema Malformation, Padilla Lab (AID 2284406). In a few lines:
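Wild-type zebrafish embryos, one per well in Hanks' solution, dosed at 6-8 hpf, sealed and reared at 26C on a 14:10 h cycle; rinsed on 5 dpf. At 6 dpf, blinded assessors scored edema by stereomicroscopy.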

A short description of test [3]: CCTE_Padilla_ZF_Score.Spine: CCTE's 144 Hour Post-fertilization zebrafish Assay Score for Spine Malformation, Padilla Lab (AID 2284407). In a few lines:
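Wild-type zebrafish embryos, one per well in Hanks' solution, dosed at 6–8 hpf in sealed plates at 26C, 14:10 h light:dark; rinsed at 5 dpf. Two blinded assessors scored spinal defects by stereomicroscopy at 6 dpf; fitted versus DMSO.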

Test [4] can be described thus: CCTE_Padilla_ZF_Score.Swim_bladder: CCTE's 144 Hour Post-fertilization zebrafish Assay Score for Swim Bladder Malformation, Padilla Lab (AID 2284408). In a few lines: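 Wild-type zebrafish embryos, one per well in 10% Hanks', dosed at 6–8 hpf, sealed, reared at 26C and rinsed at 5 dpf. Blinded assessors scored uninflated swim bladder by stereomicroscopy at 6 dpf, relative to DMSO.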

The nature of test [5]: CCTE_Padilla_ZF_Score.Position: CCTE's 144 Hour Post-fertilization zebrafish Assay Score for Position, Padilla Lab (AID 2284409). The method in brief:
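Wild-type zebrafish embryos (with chorions) exposed singly from 6–8 hpf in sealed wells of Hanks' solution at 26C, rinsed at 5 dpf. At 6 dpf, blinded assessors scored abnormal water-column position by brightfield stereomicroscopy, relative to DMSO.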

A short description of test [6]: CCTE_Padilla_ZF_Score.Living: CCTE's 144 Hour Post-fertilization zebrafish Assay Score for Viability, Padilla Lab (AID 2284410).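 Also: larval death at 6 dpf judged by absent heartbeat or coagulation.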 The method in brief:
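Wild-type zebrafish embryos were exposed singly from 6–8 hpf in sealed wells of Hanks' solution at 26C, then rinsed at 5 dpf. At 6 dpf, blinded assessors scored mortality (no heartbeat or coagulation) by stereomicroscopy, fitted against DMSO.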

Test [7] in a line: CCTE_Padilla_ZF_Score.Tail: CCTE's 144 Hour Post-fertilization zebrafish Assay Score for Tail Malformation, Padilla Lab (AID 2284414). In a few lines: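 Wild-type zebrafish embryos, one per well in 200 uL 10% Hanks', dosed at 6-8 hpf, sealed, and kept at 26 C on a 14:10 h light cycle. Chemical was rinsed out at 5 dpf. Blinded brightfield scoring of tail defects followed at 6 dpf.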

A further test concerns TTR (gene 7276). Kind of test: CCTE_GLTED_hTTR_0.125uM: CCTE's human Transthyretin (hTTR) Inhibition Assay, with 0.125uM TTR, Great Lakes Toxicology and Ecology Division (GLTED) Lab (AID 2284431).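 Also: hits lower the fluorescence signal relative to DMSO baseline.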 The method in brief: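 Fluorescence (380 ex, 475 em) reported the ANSA probe remaining bound to 0.125uM human transthyretin. Chemicals were incubated with the protein for 2 hours; activity was scored as loss of signal against DMSO negative control.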

Test [8] can be described thus: Tanguay_ZF_120hpf_BRN: Oregon State University Tanguay Lab 120 Hour Post-fertilization zebrafish Assay for Brain Region Malformation (AID 2284402). The method in brief: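 Dechorionated wild-type Tropical 5D zebrafish embryos exposed statically from 6 to 120 hpf at 28C, one per well, 0.64% DMSO final. Brain malformation scored at 120 hpf by brightfield as present/absent; dead embryos not scored.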

Test [9] can be described thus: Tanguay_ZF_120hpf_TCHR: Oregon State University Tanguay Lab 120 Hour Post-fertilization zebrafish Assay for Touch Responsive (AID 2284403). The method in brief: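 Dechorionated Tropical 5D wild-type zebrafish embryos, one per well from 6 hpf, were statically exposed to 120 hpf at 28 °C (0.64% DMSO). Touch response was scored present/absent at 120 hpf and not scored in dead larvae.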

A short description of test [10]: Tanguay_ZF_120hpf_ANY: Oregon State University Tanguay Lab 120 Hour Post-fertilization zebrafish Assay for Any Mortality and Malformation (AID 2284404). The method in brief:
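Dechorionated Tropical 5D wild-type embryos, one per well from 6 hpf, static exposure in sealed, dark plates at 28C until 120 hpf, 0.64% DMSO final. Brightfield scoring of mortality and malformations as binary presence/absence, pooling 13 morphology endpoints.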

Drawing on PubChem BioAssay (EPA / NIEHS), this text covers outcome and AC50 for nine molecules.

Structures are written as SMILES. The source made the active and inactive calls. The calls were made as follows: active = hit-call score of the fitted dose curve at least 0.9, where 1 is the maximum; inactive = score below 0.9.

For the molecule `FC1(F)C=CC(F)(F)C1(F)F`, the molecule was classed as inactive in test [1], in test [2], in test [3], in test [4], in test [5] and in test [6]. In addition, in test [7], the result was inactive.
With `CCC(C)c1ccccc1O` (configuration not stated), the AC50 in the test with TTR (gene 7276) was 22.4 µM (active).
With `FCOC(C(F)(F)F)C(F)(F)F`, the outcome in [1], in [2], in test [3], in test [4], in test [5] and in test [6] was inactive. In test [7], the molecule was called inactive.
Take `O=C1OC(=O)C(F)(F)C1(F)F`: the molecule was classed as inactive in test [1], in test [2], in [3], in [4], in test [5] and in test [6]. Further, in test [7], the molecule was classed as inactive.
On to `CN(CCO)S(=O)(=O)C(F)(F)C(F)(F)C(F)(F)C(F)(F)C(F)(F)C(F)(F)C(F)(F)C(F)(F)F`, for which the molecule was classed as inactive in [8], in test [1], in test [2], in test [3], in test [4] and in test [5]. Besides, the call in test [7] was inactive. In addition, the AC50 is 29.6 µM (active) in test [9], 28.9 µM (active) in test [10] and 10.7 µM (active) in test [6].
For the molecule `C=CC(F)(F)C(F)(F)C(F)(F)C(F)(F)F`, the outcome in [1], in test [2], in test [3], in test [4], in [5] and in [6] was inactive. For the same molecule, the call in [7] was inactive.
Turning to `O=P(O)(O)CCC(F)(F)C(F)(F)C(F)(F)C(F)(F)C(F)(F)C(F)(F)F`, the molecule was called inactive in [8], in [9], in test [10], in test [1], in test [3] and in test [4]. Further, the molecule was called inactive in test [5] and in test [7]. Moreover, the AC50 in test [2] was 23.9 µM (active); in [6], 32.1 µM (active).
Turning to `CCCCCCCCCC=CCC1CC(=O)OC1=O` (configuration not stated), in the test on TTR (gene 7276), the AC50 is 7.87 µM (active).
As for `FC(OC(F)(F)C(F)(F)C(F)(F)F)C(F)(F)F` (configuration not stated), the molecule was classed as inactive in test [1], in [2], in test [3], in test [4], in test [5] and in test [6]. Moreover, in [7], the molecule was called inactive.
